Only some compounds are listed: those with a hit (about 0.93% of all), similar ones and a draw of the others.
CIT2 TOR yeast: modulators of CIT2-GFP expression in yeast, primary screen, S. cerevisiae, GFP fusion, multiplex flow cytometry, MLPCN library. S. cerevisiae CIT2-GFP strain, 3 h; 100 means same as DMSO wells. GFP response vs DMSO, % at 10 µM. hit rate 0.065% among 320,000. AID 2029, 2009;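 active means GFP response relative to DMSO above a set limit, near the screen mean plus 3 SD, cut at about 150% in these data; inconclusive means Fewer than 70 cells measured for a yeast strain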;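 further: ratio of well median GFP fluorescence to mean of DMSO wells on the plate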
RPL19A-GFP yeast: RPL19A-GFP expression modulators in yeast, primary screen, cell-based, S. cerevisiae, multiplex flow cytometry, MLPCN. S. cerevisiae RPL19A-GFP strain, 3 h; hits give low values. percent response vs DMSO, % at 10 µM. hit rate 0.3% among 330,000. AID 2025, 2009;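 active means percent response vs DMSO below 50%; inconclusive means fewer than 70 events counted for the yeast strain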;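 further: median channel GFP fluorescence of the barcoded RPL19A-GFP strain; ratio of sample median GFP to plate DMSO average so 100% = DMSO; lower means less RPL19A-GFP as with rapamycin TOR inhibition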
LAP4 TOR yeast: modulators of LAP4-GFP expression in yeast, primary screen, S. cerevisiae, multiplex flow cytometry, MLPCN library. 3 h; median GFP as percent of DMSO wells. GFP response vs DMSO, % at 10 µM. hit rate 0.34% among 320,000. AID 2023, 2009;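 active means GFP response vs DMSO above a set limit, about the screen mean plus 3 SD, cut at about 150% in these data; inconclusive means under 70 cell events counted for the yeast strain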
AGP1-GFP MLPCN: modulators of AGP1-GFP expression in yeast TOR pathway, primary screen, cell-based, multiplex flow cytometry, S. cerevisiae, MLPCN library; 3 h; GFP as percent of DMSO wells; GFP response vs DMSO, % at 10 µM; hit rate 0.02% among 320,000;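 active means GFP response relative to DMSO above a set limit, near screen average plus 3 SD, cut at about 150% in these data; inconclusive means fewer than 70 cells counted for the yeast strain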;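 further: median GFP channel fluorescence of the gated AGP1 strain per well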
MEP2-GFP yeast: modulators of MEP2-GFP levels in yeast, primary screen, S. cerevisiae, multiplex flow cytometry, MLPCN library | S. cerevisiae MEP2-GFP strain, 3 h; 100% = DMSO control level | GFP response vs DMSO, % at 10 µM | hit rate 0.51% among 330,000 | AID 2016, 2009;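 active means GFP response versus DMSO above a set limit, roughly screen mean plus 3 SD, cut at about 180% in these data; inconclusive means fewer than 70 cells counted for a yeast strain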;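 further: median GFP fluorescence of the barcode-gated MEP2-GFP cells per well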
An asterisk follows results filed as active; [ ] = remark or other dose.

`Cc1oc(-c2ccccc2F)nc1CN1CCC(C(=O)NCc2ccco2)CC1` gave CIT2 TOR yeast inconclusive, RPL19A-GFP yeast 59.0, LAP4 TOR yeast 89.6, AGP1-GFP MLPCN 19.4 and MEP2-GFP yeast 201.9*[may fluoresce violet].
N#C/C(=C\c1c(N2CCCCCC2)nc2ccccn2c1=O)C(=O)NC1CCS(=O)(=O)C1 (stereo not given) was read as CIT2 TOR yeast 106.4, RPL19A-GFP yeast 105.0, LAP4 TOR yeast 118.8, AGP1-GFP MLPCN 100.7 and MEP2-GFP yeast 181.0*.
O=C(CSc1nnc(-c2ccncc2)n1Cc1ccccc1)NC1CCCc2ccccc21 (stereo not given) was read as CIT2 TOR yeast 92.7, RPL19A-GFP yeast 97.4, LAP4 TOR yeast 94.7, AGP1-GFP MLPCN 105.0 and MEP2-GFP yeast 98.2.
Screening CCC(C)(C)NC(=O)C(c1cccs1)N(CC1CCCO1)C(=O)Cn1nnc2ccccc21 (stereo not given) returned CIT2 TOR yeast 97.1, RPL19A-GFP yeast 95.2, LAP4 TOR yeast 87.3, AGP1-GFP MLPCN 96.8 and MEP2-GFP yeast 195.0*.
`O=C(Nc1ccc(N2CCOCC2)cc1)c1ccc([N+](=O)[O-])o1` gave CIT2 TOR yeast 108.0, RPL19A-GFP yeast 106.2, LAP4 TOR yeast 99.6, AGP1-GFP MLPCN 109.0 and MEP2-GFP yeast 99.4.
COc1ccc(N2CCN(C(=O)NC(=O)c3ccc(Cl)cc3)CC2)cc1 was read as CIT2 TOR yeast 115.8, RPL19A-GFP yeast 98.0, LAP4 TOR yeast 106.8, AGP1-GFP MLPCN 108.4 and MEP2-GFP yeast 111.2.
For COc1ccc(/C=C/C(=O)NC(=S)N2CCSCC2)cc1 the results were RPL19A-GFP yeast 275.3, LAP4 TOR yeast active[may fluoresce green], AGP1-GFP MLPCN 257.1*[may fluoresce green] and MEP2-GFP yeast active[may fluoresce green].
CCOC(=O)c1ccc(/C=C2\c3ccccc3C(=O)N2c2ccccc2)cc1F was read as CIT2 TOR yeast 77.9, RPL19A-GFP yeast 92.2, LAP4 TOR yeast 94.3, AGP1-GFP MLPCN 91.5 and MEP2-GFP yeast 92.8.
`CC1(C)CC(=O)/C(=C(\O)c2ccccc2)C(=NCCO)C1` gave CIT2 TOR yeast inconclusive, RPL19A-GFP yeast 37.8*[may fluoresce violet], LAP4 TOR yeast 102.8, AGP1-GFP MLPCN 75.0 and MEP2-GFP yeast 205.6*[may fluoresce violet].
For CS(=O)(=O)N1CCc2cc(C(=O)Nc3ccc(COCC(F)(F)F)cc3)ccc21 the results were CIT2 TOR yeast 154.8*, RPL19A-GFP yeast 112.4, LAP4 TOR yeast 116.5, AGP1-GFP MLPCN 103.4 and MEP2-GFP yeast 159.3.
For Cc1cc(S(=O)(=O)c2ccc([N+](=O)[O-])cn2)ccc1Br the results were CIT2 TOR yeast 91.5, RPL19A-GFP yeast 80.9, LAP4 TOR yeast 146.7, AGP1-GFP MLPCN 87.2 and MEP2-GFP yeast 85.2.
`Cc1cccc(NC(=O)C2CCCN2C(=O)OCC(C)C)c1` (stereo not given) gave CIT2 TOR yeast inconclusive, RPL19A-GFP yeast 58.3, LAP4 TOR yeast 95.0, AGP1-GFP MLPCN 24.1 and MEP2-GFP yeast 231.3*[may fluoresce violet].
Screening Cc1ccc(C(=O)N/C(=C\c2ccc(-c3ccccc3[N+](=O)[O-])o2)C(=O)NCCCN2CCOCC2)cc1 returned CIT2 TOR yeast inconclusive, RPL19A-GFP yeast 13.4*[may fluoresce violet], LAP4 TOR yeast 66.4, AGP1-GFP MLPCN inconclusive and MEP2-GFP yeast 147.8.
Screening CCN1CCN(C(c2cccs2)C(C)NC(=O)C(=O)N2CCCCC2)CC1 (stereo not given) returned CIT2 TOR yeast 98.3, RPL19A-GFP yeast 97.0, LAP4 TOR yeast 93.0, AGP1-GFP MLPCN 95.5 and MEP2-GFP yeast 100.0.
For Cn1c(N)c(Sc2ccc([N+](=O)[O-])cc2)c(=O)n(C)c1=O the results were CIT2 TOR yeast 97.8, RPL19A-GFP yeast 98.5, LAP4 TOR yeast 97.6, AGP1-GFP MLPCN 101.6 and MEP2-GFP yeast 93.5.
Screening COc1ccc(NC(=O)c2cc(Cl)ccc2NC(=O)c2ccco2)c(OC)c1 returned CIT2 TOR yeast inconclusive, RPL19A-GFP yeast 39.6*[may fluoresce violet], LAP4 TOR yeast 78.3, AGP1-GFP MLPCN inconclusive and MEP2-GFP yeast 212.9*[may fluoresce violet].
CC(C)C(=O)N1CCN(c2ccccc2NC(=O)c2ccco2)CC1 was read as CIT2 TOR yeast inconclusive, RPL19A-GFP yeast 39.1*[may fluoresce violet], LAP4 TOR yeast 88.5, AGP1-GFP MLPCN inconclusive and MEP2-GFP yeast 292.4*[may fluoresce violet].
`Cc1nnc(SC(C)C(=O)Nc2ccc3ccccc3c2)[nH]c1=O` (stereo not given) gave CIT2 TOR yeast 98.9, RPL19A-GFP yeast 104.2, LAP4 TOR yeast 92.4, AGP1-GFP MLPCN 93.6 and MEP2-GFP yeast 103.3.
`CCC1CCCCN1CCN1C(=O)C2C(C(=O)Nc3cccc(OC)c3)C3C=CC2(O3)C1C(=O)NC1CCCCC1` (stereo not given) gave CIT2 TOR yeast inconclusive, RPL19A-GFP yeast 53.9, LAP4 TOR yeast 83.3, AGP1-GFP MLPCN 19.3 and MEP2-GFP yeast 560.0*[may fluoresce violet].
CNC(=O)CSc1nnc(-c2cccc(S(=O)(=O)N3CCOCC3)c2)n1-c1ccc(F)cc1 was read as CIT2 TOR yeast 103.2, RPL19A-GFP yeast 101.4, LAP4 TOR yeast 103.5, AGP1-GFP MLPCN 105.9 and MEP2-GFP yeast 105.9.
`Cc1c(C(=O)Nc2ccc3nc(N4CCOCC4)sc3c2)oc2ccccc12` gave CIT2 TOR yeast 96.2, RPL19A-GFP yeast 97.7, LAP4 TOR yeast 111.0, AGP1-GFP MLPCN 101.2 and MEP2-GFP yeast 102.1.
O=C(N=Nc1c(O)[nH]c2ccccc12)c1ccco1 was read as CIT2 TOR yeast 108.4, RPL19A-GFP yeast 68.4, LAP4 TOR yeast 196.6*, AGP1-GFP MLPCN 152.2* and MEP2-GFP yeast 492.9*.
O=C(Nc1ccccc1)c1nnsc1S(=O)c1ccc(Cl)cc1 (stereo not given) was read as CIT2 TOR yeast 57.8, RPL19A-GFP yeast 59.5, LAP4 TOR yeast 231.3*, AGP1-GFP MLPCN 66.0 and MEP2-GFP yeast 95.1.
Screening COc1ccc(CNC(=O)c2c(O)c3cccc4c3n(c2=O)CCC4)cc1OC returned CIT2 TOR yeast inconclusive, RPL19A-GFP yeast 37.8*[may fluoresce violet], LAP4 TOR yeast 88.2 and MEP2-GFP yeast 294.6*[may fluoresce violet].
Screening Cc1ccc(C(=O)N/C(=C\c2cn(C)c3ccccc23)C(=O)NCCN2CCOCC2)cc1 returned CIT2 TOR yeast inconclusive, RPL19A-GFP yeast 34.4*[may fluoresce violet], LAP4 TOR yeast 63.5, AGP1-GFP MLPCN inconclusive and MEP2-GFP yeast 231.3*[may fluoresce violet].
`CC(=O)n1c(Cl)c(NC(=O)CCl)c2ccccc21` gave CIT2 TOR yeast 99.7, RPL19A-GFP yeast 101.4, LAP4 TOR yeast 100.5, AGP1-GFP MLPCN 103.8 and MEP2-GFP yeast 100.9.
COc1cccc(CNC(=O)CCC(=O)N2Cc3cccc(OC)c3Oc3ncccc32)c1OC was read as CIT2 TOR yeast 83.8, RPL19A-GFP yeast 26.5*, LAP4 TOR yeast 78.5, AGP1-GFP MLPCN 17.0 and MEP2-GFP yeast 146.3.
`CC1CCCCN1C(=O)C(=O)c1cn(CC(=O)N2CCCC2)c2ccccc12` (stereo not given) gave CIT2 TOR yeast 106.3, RPL19A-GFP yeast 92.1, LAP4 TOR yeast 103.5, AGP1-GFP MLPCN 105.6 and MEP2-GFP yeast 102.2.

Screens as filed in PubChem BioAssay.
